Measured values as given in the supplement of paper PMC4962491.
± gives the standard deviation of the averaged measurements.

Test system: FaDu
Experiment: mitochondrial oxygen consumption rate normalised to cell number, Z score vs plate DMSO wells; higher = higher oxygen consumption (negative = OCR reduction)
Conditions: treatment time 24 h, assay medium: 5 mM glucose, 5 mM pyruvate, 4 mM glutamine
Procedure: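 Secondary screen: FaDu cells were incubated 24 h with the top 130 primary hits at 0.08, 0.4, 2 or 10 uM. Mitochondrial-specific OCR (basal minus antimycin A) was measured on a Seahorse XF96 in medium with 5 mM glucose, 5 mM pyruvate and 4 mM glutamine and normalised to Hoechst cell number. OCR score = (OCR - mean of plate DMSO wells) / SD of plate DMSO wells. Three repeats.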
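Also: compound exposure in DMEM (4 mM L-glutamine, 5 mM glucose), antimycin A injected at 2 µM after the basal reading and its residual OCR subtracted from basal.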

CCN(CC)CCCC(C)Nc1c2ccc(Cl)cc2nc2ccc(OC)cc12 (configuration not stated)
mitochondrial oxygen consumption rate normalised (0.08 µM): -0.58 ± 1.2
mitochondrial oxygen consumption rate normalised (0.4 µM): 0.524 ± 1.1
mitochondrial oxygen consumption rate normalised (2 µM): -2.47 ± 1.1

COc1cc(NS(C)(=O)=O)ccc1Nc1c2ccccc2nc2ccccc12
mitochondrial oxygen consumption rate normalised (0.08 µM): -0.738 ± 1.7
mitochondrial oxygen consumption rate normalised (0.4 µM): 1.51 ± 1.1
mitochondrial oxygen consumption rate normalised (2 µM): -1.58 ± 0.81
mitochondrial oxygen consumption rate normalised (10 µM): -5.19 ± 1.7

COc1cccc2c1C(=O)c1c(O)c3c(c(O)c1C2=O)C[C@@](O)(C(C)=O)C[C@@H]3O[C@H]1C[C@H](N)[C@H](O)[C@H](C)O1
mitochondrial oxygen consumption rate normalised (0.08 µM): 1.45 ± 1.5
mitochondrial oxygen consumption rate normalised (0.4 µM): -2.21 ± 0.4
mitochondrial oxygen consumption rate normalised (2 µM): -6.3 ± 0.54

CCCCCCCCCCCCC[N+](C)(C)Cc1ccccc1
mitochondrial oxygen consumption rate normalised (0.08 µM): -1.59 ± 1.3
mitochondrial oxygen consumption rate normalised (0.4 µM): -3.65 ± 1.3
mitochondrial oxygen consumption rate normalised (2 µM): -11.5 ± 0.21

NS(=O)(=O)c1cc2c(cc1Cl)N=CNS2(=O)=O
mitochondrial oxygen consumption rate normalised (0.08 µM): -0.245 ± 2.1
mitochondrial oxygen consumption rate normalised (0.4 µM): 0.722 ± 0.73
mitochondrial oxygen consumption rate normalised (2 µM): 0.0559 ± 1.2
mitochondrial oxygen consumption rate normalised (10 µM): 0.507 ± 1.1

COc1ccc(C[C@H](N)C(=O)N[C@H]2[C@@H](O)[C@H](n3cnc4c(N(C)C)ncnc43)O[C@@H]2CO)cc1
mitochondrial oxygen consumption rate normalised (0.08 µM): -1.29 ± 1.7
mitochondrial oxygen consumption rate normalised (0.4 µM): -0.131 ± 0.75
mitochondrial oxygen consumption rate normalised (2 µM): -3.4 ± 2.1

O=C(Nc1ccc([N+](=O)[O-])cc1Cl)c1cc(Cl)ccc1O
mitochondrial oxygen consumption rate normalised (0.08 µM): -1.26 ± 1.4
mitochondrial oxygen consumption rate normalised (0.4 µM): -0.286 ± 0.41
mitochondrial oxygen consumption rate normalised (2 µM): 0.259 ± 0.76
mitochondrial oxygen consumption rate normalised (10 µM): -12.5 ± 0.17

CCc1cc(Cl)c(OC)c(C(=O)NC[C@@H]2CCCN2CC)c1O
mitochondrial oxygen consumption rate normalised (0.08 µM): 0.346 ± 0.99
mitochondrial oxygen consumption rate normalised (0.4 µM): 1.18 ± 0.45
mitochondrial oxygen consumption rate normalised (2 µM): 0.712 ± 2.1
mitochondrial oxygen consumption rate normalised (10 µM): 0.556 ± 2.2

COc1cc([C@@H]2c3cc4c(cc3[C@@H](O[C@@H]3O[C@@H]5CO[C@@H](c6cccs6)O[C@H]5[C@H](O)[C@H]3O)[C@H]3COC(=O)[C@H]23)OCO4)cc(OC)c1O [Teniposide]
mitochondrial oxygen consumption rate normalised (0.08 µM): 0.487 ± 1.3
mitochondrial oxygen consumption rate normalised (0.4 µM): 0.0174 ± 0.54

N=C(N)c1ccc(OCCCCCOc2ccc(C(=N)N)cc2)cc1
mitochondrial oxygen consumption rate normalised (0.08 µM): 0.754 ± 1.1
mitochondrial oxygen consumption rate normalised (0.4 µM): -0.0335 ± 0.92
mitochondrial oxygen consumption rate normalised (2 µM): -2.03 ± 2.2
mitochondrial oxygen consumption rate normalised (10 µM): -6.65 ± 1.6

N=C(NCCCCCCNC(=N)NC(=N)Nc1ccc(Cl)cc1)NC(=N)Nc1ccc(Cl)cc1
mitochondrial oxygen consumption rate normalised (0.08 µM): 0.00962 ± 0.9
mitochondrial oxygen consumption rate normalised (0.4 µM): 1.64 ± 0.46
mitochondrial oxygen consumption rate normalised (2 µM): -0.184 ± 0.7
mitochondrial oxygen consumption rate normalised (10 µM): -7.98 ± 0.44

O=C(O)c1cc(/N=N/c2ccc(O)c(C(=O)O)c2)ccc1O
mitochondrial oxygen consumption rate normalised (0.08 µM): 0.0704 ± 1.6
mitochondrial oxygen consumption rate normalised (0.4 µM): 0.359 ± 0.82
mitochondrial oxygen consumption rate normalised (2 µM): -0.373 ± 1.2
mitochondrial oxygen consumption rate normalised (10 µM): -0.951 ± 2.1

Clc1ccc(COC(Cn2ccnc2)c2ccc(Cl)cc2Cl)cc1 (configuration not stated)
mitochondrial oxygen consumption rate normalised (0.08 µM): 0.524 ± 0.89
mitochondrial oxygen consumption rate normalised (0.4 µM): 0.994 ± 1.6
mitochondrial oxygen consumption rate normalised (2 µM): 0.111 ± 1.5
mitochondrial oxygen consumption rate normalised (10 µM): -4.62 ± 1.4

CC[C@@]1(O)C(=O)OCc2c1cc1n(c2=O)Cc2cc3c(CN(C)C)c(O)ccc3nc2-1
mitochondrial oxygen consumption rate normalised (2 µM): -1.46 ± 1.6

COc1cc([C@@H]2c3cc4c(cc3[C@@H](O[C@@H]3O[C@@H]5CO[C@@H](c6cccs6)O[C@H]5[C@H](O)[C@H]3O)[C@H]3COC(=O)[C@H]23)OCO4)cc(OC)c1O
mitochondrial oxygen consumption rate normalised (2 µM): -7.82 ± 1.4

S=c1[nH]cnc2nc[nH]c12
mitochondrial oxygen consumption rate normalised (0.08 µM): 0.147 ± 1.5
mitochondrial oxygen consumption rate normalised (0.4 µM): 0.888 ± 1.4
mitochondrial oxygen consumption rate normalised (2 µM): -2.8 ± 1.2
mitochondrial oxygen consumption rate normalised (10 µM): -2.54 ± 0.98

Nc1c2ccccc2nc2ccccc12
mitochondrial oxygen consumption rate normalised (0.08 µM): -1.04 ± 0.95
mitochondrial oxygen consumption rate normalised (0.4 µM): -0.393 ± 0.47
mitochondrial oxygen consumption rate normalised (2 µM): -2.4 ± 0.075
mitochondrial oxygen consumption rate normalised (10 µM): -9.41 ± 0.65

CC(=O)Oc1ccccc1C(=O)Nc1ncc([N+](=O)[O-])s1
mitochondrial oxygen consumption rate normalised (0.08 µM): 0.233 ± 1.2
mitochondrial oxygen consumption rate normalised (0.4 µM): 1.38 ± 0.59
mitochondrial oxygen consumption rate normalised (2 µM): 1.82 ± 0.7
mitochondrial oxygen consumption rate normalised (10 µM): 1.49 ± 1.2

CCC(C)n1ncn(-c2ccc(N3CCN(c4ccc(OCC5COC(Cn6cncn6)(c6ccc(Cl)cc6Cl)O5)cc4)CC3)cc2)c1=O (configuration not stated)
mitochondrial oxygen consumption rate normalised (0.08 µM): 0.265 ± 1.4
mitochondrial oxygen consumption rate normalised (0.4 µM): 1.4 ± 0.68
mitochondrial oxygen consumption rate normalised (2 µM): -0.554 ± 1.1
mitochondrial oxygen consumption rate normalised (10 µM): -4.35 ± 1.6

Oc1c(Cl)cc(Cl)c(Cl)c1Cc1c(O)c(Cl)cc(Cl)c1Cl
mitochondrial oxygen consumption rate normalised (0.08 µM): -0.831 ± 1.9
mitochondrial oxygen consumption rate normalised (0.4 µM): 1.92 ± 0.93
mitochondrial oxygen consumption rate normalised (2 µM): -2.48 ± 0.61
mitochondrial oxygen consumption rate normalised (10 µM): -13.3 ± 0.45

CN(C)c1ccc(C(=C2C=CC(=[N+](C)C)C=C2)c2ccc(N(C)C)cc2)cc1
mitochondrial oxygen consumption rate normalised (0.08 µM): -0.504 ± 1.3
mitochondrial oxygen consumption rate normalised (0.4 µM): -6.33 ± 1.1
mitochondrial oxygen consumption rate normalised (2 µM): -13.3 ± 0.17

C[n+]1c2cc(N)ccc2cc2ccc(N)cc21
mitochondrial oxygen consumption rate normalised (0.08 µM): 0.662 ± 0.73
mitochondrial oxygen consumption rate normalised (0.4 µM): -1.94 ± 0.8
mitochondrial oxygen consumption rate normalised (2 µM): -5.7 ± 0.82
mitochondrial oxygen consumption rate normalised (10 µM): -12.3 ± 0.21

CCCCCCCCCCCCCCCC[N+](C)(C)CCN(Cc1ccc(OC)cc1)c1ncccn1
mitochondrial oxygen consumption rate normalised (0.08 µM): 0.201 ± 1.1
mitochondrial oxygen consumption rate normalised (0.4 µM): 1.55 ± 0.82
mitochondrial oxygen consumption rate normalised (2 µM): 0.248 ± 1.4
mitochondrial oxygen consumption rate normalised (10 µM): -5.99 ± 0.8

Nc1ncn([C@@H]2O[C@H](CO)[C@@H](O)[C@H]2O)c(=O)n1
mitochondrial oxygen consumption rate normalised (0.08 µM): -0.369 ± 1.5
mitochondrial oxygen consumption rate normalised (0.4 µM): 1.15 ± 0.3
mitochondrial oxygen consumption rate normalised (2 µM): -1.48 ± 1.4
mitochondrial oxygen consumption rate normalised (10 µM): -2.3 ± 1.5

CCN(CC)C(=O)c1cccnc1
mitochondrial oxygen consumption rate normalised (0.08 µM): 0.606 ± 0.97
mitochondrial oxygen consumption rate normalised (0.4 µM): -0.942 ± 0.098
mitochondrial oxygen consumption rate normalised (2 µM): -1.02 ± 1.1
mitochondrial oxygen consumption rate normalised (10 µM): -1.48 ± 0.69

C=CCOC(Cn1ccnc1)c1ccc(Cl)cc1Cl (configuration not stated)
mitochondrial oxygen consumption rate normalised (0.08 µM): -0.655 ± 2.4
mitochondrial oxygen consumption rate normalised (0.4 µM): 0.416 ± 2.9
mitochondrial oxygen consumption rate normalised (2 µM): -0.3 ± 1.2
mitochondrial oxygen consumption rate normalised (10 µM): -0.245 ± 0.57

Cc1c2oc3c(C)ccc(C(=O)N[C@@H]4C(=O)N[C@H](C(C)C)C(=O)N5CCC[C@H]5C(=O)N(C)CC(=O)N(C)[C@@H](C(C)C)C(=O)O[C@@H]4C)c3nc-2c(C(=O)N[C@@H]2C(=O)N[C@H](C(C)C)C(=O)N3CCC[C@H]3C(=O)N(C)CC(=O)N(C)[C@@H](C(C)C)C(=O)O[C@@H]2C)c(N)c1=O
mitochondrial oxygen consumption rate normalised (0.08 µM): -3.2 ± 1.3
mitochondrial oxygen consumption rate normalised (0.4 µM): -7.48 ± 0.36
mitochondrial oxygen consumption rate normalised (2 µM): -9.57 ± 0.5

Cc1cc(C(C)(C)CC(C)(C)C)ccc1OCCOCC[N+](C)(C)Cc1ccccc1
mitochondrial oxygen consumption rate normalised (0.08 µM): -1.05 ± 0.63
mitochondrial oxygen consumption rate normalised (0.4 µM): 0.588 ± 0.44
mitochondrial oxygen consumption rate normalised (2 µM): -5.29 ± 1.2
mitochondrial oxygen consumption rate normalised (10 µM): -12.6 ± 0.23

CCOC(=O)CCC(=O)O[C@H]1[C@H](O[C@@H]2[C@@H](C)[C@H](O[C@H]3C[C@@](C)(OC)[C@@H](O)[C@H](C)O3)[C@@H](C)C(=O)O[C@H](CC)[C@@](C)(O)[C@H](O)[C@@H](C)C(=O)[C@H](C)C[C@@]2(C)O)O[C@H](C)C[C@@H]1N(C)C
mitochondrial oxygen consumption rate normalised (0.08 µM): -0.00592 ± 1.6
mitochondrial oxygen consumption rate normalised (0.4 µM): 0.83 ± 0.89
mitochondrial oxygen consumption rate normalised (2 µM): -0.161 ± 1.9
mitochondrial oxygen consumption rate normalised (10 µM): 1.22 ± 0.77
